This is an account of results in PubChem BioAssay (NCATS).

Several values for one entry are separate records, joined by “and”; a condition that tells them apart may be missing. Equal values may be shown once. Results filed as inconclusive are left out. A number with no mark means an inactive call. Activity calls are given as the source filed them. Unless noted, the call rests on the fitted dose curve; in most records, active means well fitted curve in the direction sought with a large enough effect; inconclusive means small, poorly fitted or top-dose-only effect, or another doubt; inactive means no such curve, though single readings can be large; an effect the other way counts as inactive or inconclusive.

A short description of assay [1]: NS1 protein of Zika virus - qHTS assay to identify small molecule inhibitors in human HEK 293 cells (AID 1347053).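 Further: series mostly up to about 46 µM; plate controls were infected untreated cells for no effect and uninfected cells for full effect; nearly all actives have a fitted effect of over 55% in size.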 The method, boiled down:
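TR-FRET signal from two anti-ZIKV NS1 antibodies quantified NS1 in HEK 293 cells 24 h after MR766 infection at MOI = 0.5; compounds were added 1 h before virus. Uninfected cells and infected cells defined the NS1 normalization range.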

Assay [2] in a line: qHTS of pediatric cancer cell lines to identify multiple opportunities for drug repurposing: Primary screen for TC32 cells (AID 1347089). Further: on the % scale 0 is the no-effect control and ±100 the full control effect; nearly all actives have a fitted effect of over 60% in size. The method, boiled down:
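Luminescent ATP read-out (CellTiter-Glo) of metabolically active TC32 cells after 48 h exposure. Concentration-response curves came from 11-point (MIPE, 0.78 nM–46 µM) or 8-point (NPC, 0.59 nM–46 µM) primary titrations; follow-up used 11 points.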
Background: In qHTS, concentration-response curves come from the screen itself.

Assay [3] is described as follows: qHTS of pediatric cancer cell lines to identify multiple opportunities for drug repurposing: Primary screen for DAOY cells (AID 1347090).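 Further: series mostly up to about 46 µM; plate controls were DMSO for no effect and bortezomib for full effect; nearly all actives have a fitted effect of over 55% in size.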 A digest of the protocol:
(§1)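 Viability measured as metabolically active cells via CellTiter-Glo luminescence following 48 hours of compound exposure, 11-point dilutions in confirmatory testing. 500-1,000 cells/well plated 5 hours before dosing; controls were DMSO and 2.3 µM bortezomib.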

Assay [4] is described as follows: qHTS of pediatric cancer cell lines to identify multiple opportunities for drug repurposing: Primary screen for SJ-GBM2 cells (AID 1347091).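 Further: plate controls were DMSO neutral control for no effect and bortezomib for full effect.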 A digest of the protocol: as §1
Assay [5] can be described thus: qHTS of pediatric cancer cell lines to identify multiple opportunities for drug repurposing: Primary screen for A673 cells (AID 1347092). Further: on the % scale 0 is the no-effect control and ±100 the full control effect; nearly all actives have a fitted effect of over 45% in size. The method, boiled down: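 Cell viability of A673 measured by CellTiter-Glo ATP luminescence after 48 hours compound exposure. Dilution series spanned 0.78 nM to 46 µM (MIPE, 11-point) or 0.59 nM to 46 µM (NPC, 8-point); bortezomib 2.3 uM positive control.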

The nature of assay [6]: qHTS of pediatric cancer cell lines to identify multiple opportunities for drug repurposing: Primary screen for BT-37 cells (AID 1347094).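 Further: series mostly up to about 57 µM; plate controls were DMSO for no effect and bortezomib for full effect.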 A digest of the protocol: (§2)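 Readout: CellTiter-Glo luminescence, 48 h treatment. Controls DMSO (neutral) and bortezomib 2.3 µM final (positive). Potency and efficacy taken from primary-screen concentration-response curves.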
A short description of assay [7]: qHTS of pediatric cancer cell lines to identify multiple opportunities for drug repurposing: Primary screen for NB-EBc1 cells (AID 1347095).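 Further: plate controls were DMSO neutral control for no effect and bortezomib for full effect.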 The method, boiled down: as §2
A short description of assay [8]: qHTS of pediatric cancer cell lines to identify multiple opportunities for drug repurposing: Primary screen for U-2 OS cells (AID 1347096).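 Further: plate controls were DMSO wells for no effect and bortezomib positive control wells for full effect; nearly all actives have a fitted effect of over 50% in size.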 A digest of the protocol: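 Viability after 48 h compound treatment at 37C, 500-1,000 cells/well, read as ATP luminescence with CellTiter-Glo. Primary screens used 11-point (MIPE, 0.78 nM-46 µM) or 8-point (NPC, 0.59 nM-46 µM) final concentrations; follow-up screens used 11-point dilutions.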

Assay [9] can be described thus: qHTS of pediatric cancer cell lines to identify multiple opportunities for drug repurposing: Primary screen for Saos-2 cells (AID 1347097). Further: on the % scale 0 is the no-effect control and ±100 the full control effect; nearly all actives have a fitted effect of over 40% in size. The method, boiled down:
as §2

Assay [10] is described as follows: qHTS of pediatric cancer cell lines to identify multiple opportunities for drug repurposing: Primary screen for SK-N-SH cells (AID 1347098). Further: on the % scale 0 is the no-effect control and ±100 the full control effect; nearly all actives have a fitted effect of over 65% in size. The method, boiled down:
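Cells (500-1,000/well) rested 5 h, then received compounds for 48 h; metabolically active cells were measured by CellTiter-Glo luminescence. Final concentrations spanned up to 46 µM (MIPE, 11-point) or 0.59 nM-46 µM (NPC, 8-point) in primary screens, 11-point in follow-ups.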

Assay [11] can be described thus: qHTS of pediatric cancer cell lines to identify multiple opportunities for drug repurposing: Primary screen for NB1643 cells (AID 1347099).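 Further: plate controls were DMSO neutral control for no effect and bortezomib positive control for full effect; nearly all actives have a fitted effect of over 50% in size.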 A digest of the protocol:
as §2

A short description of assay [12]: P-glycoprotein substrates identified in KB-8-5-11 adenocarcinoma cell line, qHTS therapeutic library screen (AID 1346987). Further: nearly all actives have a fitted effect of over 65% in size. Further: potency means the concentration at half of the fitted maximal effect. On activity change, negative = cytotoxicity: series mostly up to about 44 µM; on the % scale 0 is the no-effect control and ±100 the full control effect. The method, boiled down: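 Compounds are pinned in dose-response onto KB-8-5-11 cells (500 cells/well, colchicine-free medium) and left 72 h at 37 degree C. CellTiter-Glo luminescence then yields AC50 values.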
The nature of assay [13]: qHTS of pediatric cancer cell lines to identify multiple opportunities for drug repurposing: Primary screen for SK-N-MC cells (AID 1347093).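 Further: series mostly up to about 46 µM; plate controls were DMSO neutral control for no effect and bortezomib for full effect.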 The method, boiled down: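 Metabolically active cells were quantified by ATP-dependent luminescence (CellTiter-Glo, 15 min at room temperature) following 48 h treatment. Cells had been plated at 500-1,000 per well and settled for 5 h beforehand.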

Assay [14] is described as follows: qHTS assay for small molecule agonists of the antioxidant response element (ARE) signaling pathway measured by Nrf2-dependant transcriptional activity (AID 720636; active means well fitted curve in the direction sought with a large enough effect in the repeat runs; an effect the other way counts as inactive or inconclusive;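 further: HepG2 cells with an ARE-driven luciferase reporter; % of control where 0% means no effect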). The method, boiled down: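 Nrf2-dependent transcription is measured in ARE-luc HepG2 cells: compound is applied for 16 hr at 37 C after a 6 hr attachment period, and luciferase activity is quantified by luminescence using ONE-Glo.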

The nature of assay [15]: qHTS assay for small molecule antagonists of the retinoid-related orphan receptor gamma (ROR-gamma) signaling pathway - cell viability counter screen (AID 720652; active means well fitted curve in the direction sought with a large enough effect in the repeat runs; an effect the other way counts as inactive or inconclusive;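 further: series mostly up to about 92 µM; compound exposure lasted 16 hr before ATP read; on the % scale 0 is the no-effect control and ±100 the full control effect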). A digest of the protocol: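 Cytotoxicity counter screen: intracellular ATP (CellTiter-Glo luminescence) measured in the doxycycline-induced CHO RORE-luciferase reporter line after 16 hr compound exposure at 37 C, 5% CO2.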

Assay [16] in a line: qHTS assay for small molecule agonists of the antioxidant response element (ARE) signaling pathway measured by Nrf2-dependant transcriptional activity - cell viability counter screen (AID 720653; active means well fitted curve in the direction sought with a large enough effect in the repeat runs; an effect the other way counts as inactive or inconclusive; further: on the % scale 0 is the no-effect control and ±100 the full control effect). Particulars: ARE-bla HepG2 viability, CellTiter-Glo ATP luminescence, 16 h; hits give low values. The method, boiled down:
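ARE-bla HepG2 cells treated with compounds for 16 h at 37C; this counter screen measures viability as intracellular ATP by CellTiter-Glo luminescence after 30 min at room temperature.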

Assay [17] in a line: qHTS assay for cell viability of HEK293 cells (AID 743288). Further: on the % scale 0 is the no-effect control and ±100 the full control effect; nearly all actives have a fitted effect of over 50% in size. Particulars: ATP luminescence (CellTiter-Glo), 18 h, hits give low values. The method, boiled down: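 Readout is luciferase-coupled ATP content (CellTiter-Glo luminescence, 30 min room temperature) as a measure of metabolically competent cells. Parental HEK293 cells were plated 5 h or more before compound addition, then treated 18 h at 37 C.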

The nature of assay [18]: qHTS assay for cell viability of the p53RE-bla HCT-116 cell line (AID 743292). Further: on the % scale 0 is the no-effect control and ±100 the full control effect; nearly all actives have a fitted effect of over 55% in size. The method, boiled down: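 ATP-based luminescence, 16 h compound exposure at 37 C, p53RE-bla HCT-116 cells at 4,000/well.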
Assay [19] is described as follows: qHTS Assay for Identifying Gametocytocidal Compounds (AID 743244).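 Further: on the % scale 0 is the no-effect control and ±100 the full control effect; actives lower the fluorescent signal which means gametocytes are killed.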 Particulars: P. falciparum 3D7 stage III-V gametocytes, alamarBlue, 72 h; max response: hits give low values. A digest of the protocol: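 Stage III–V gametocytes of P. falciparum 3D7 were seeded at 20,000 cells/well onto pre-dispensed compounds. After 72 h, 37 °C, 5% CO2, alamarBlue was added for another 24 h.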

As for `O=C(O)c1ccccc1NCCc1ccccc1`, the Potency entry in assay [1], in assay [5], in [9], in [10] and in [11] was “inactive” throughout. Moreover, the outcome in assay [2], in assay [3], in [4], in [6], in assay [7] and in [8] was inactive.

As for `C=C(CO[C@@H]1O[C@H](CO[C@@H]2OC[C@](O)(CO)[C@H]2O)[C@@H](O)[C@H](O)[C@H]1O)C1Cc2cc(C(C)=O)ccc2O1` (stereo not given in full), in assay [12], the Potency result is “inactive”.

Turning to `NCc1c[nH]c(=S)n1[C@@H]1CCc2c(F)cc(F)cc2C1`, the Potency result in assay [12] is “inactive”.

For the compound `COC(=O)CC1CC(c2ccc(O)cc2)=NO1` (stereo not given), in assay [12], the Potency entry was “inactive”.

As for `CC(=O)OC[C@]12[C@H](OC(C)=O)C(=O)[C@@H]3[C@@H](OC(C)=O)[C@@]14O[C@@]3(C)COC(=O)c1cccnc1[C@@H](C)[C@H](C)C(=O)O[C@@H]([C@H](O)[C@@H]2OC(C)=O)[C@]4(C)O`, the Potency result in assay [12] is “inactive”.

In the case of `OC[C@@]1(O)CO[C@@H](OC[C@H]2O[C@@H](Oc3c[nH]c4ccccc34)[C@H](O)[C@@H](O)[C@@H]2O)[C@@H]1O`, the Potency entry in [12] was “inactive”.

In the case of `O=C(NCc1ccc(F)cc1)C(=O)c1c[nH]c2ccccc12`, the Potency entry in assay [12] is “inactive”.

`CCOCCOC(=O)/C=C/c1ccc(OC)cc1`: the Potency entry in [1], in [5], in [9], in [10] and in [11] was “inactive” in each case. Besides, the outcome in assay [2], in assay [3], in assay [4], in [13], in assay [6] and in assay [7] was inactive. The compound was classed as inactive in assay [8].

Turning to `COc1cc2ncnc(Nc3ccc(O)cc3)c2cc1OC`, the Potency result in assay [12] was “inactive”.

As for `CC(=O)N[C@@H](C(=O)O[C@H]1CCC(C)(C)[C@@H]2CCC3=C(COC3=O)[C@@]12C)C(C)C`, the Potency result in [12] is “inactive”.

Regarding `CC1=CC(=O)[C@]2(O[C@@H]3O[C@@H](C)[C@H](O)[C@@H](O)[C@H]3OC(=O)/C=C/c3ccccc3)C=CO[C@@H](O[C@@H]3O[C@H](CO)[C@@H](O)[C@H](O)[C@H]3O)[C@H]12`, the Potency entry in [12] was “inactive”.

As for `Cc1cc(C(=O)N2CCCCc3ccccc32)ccc1CNC(=O)N1CCC[C@H]1C(=O)N(C)C`, the Potency entry in [12] was “inactive”.

`C1CCC[C@H]2CCCN3CC[C@@H](CCCCCC[C@@H]4CCCN5CC[C@@H](CC1)O[C@@H]45)O[C@@H]23`: in assay [12], the outcome was “inactive [at 0.0709 µM]”.

As for `CC(=O)O[C@@H]1CC(C)=C2[C@H]1[C@H](C)CC[C@H]2/C=C(\C)C(=O)O`, the outcome in assay [14], in [15] and in [18] was inactive. In addition, the max response was -16.1% in [16] and -5.49% in assay [17]. The Potency entry in assay [12] was “inactive”.

On to `CN1CCN(c2ccc(C(=O)Nc3n[nH]c4ccc(Cc5cc(F)cc(F)c5)cc34)c(NC3CCOCC3)c2)CC1`, for which the Potency in [12] was 16.4 µM (active) and 13 µM (active).

Regarding `Cn1cc(S(=O)(=O)c2ccc(Cl)cc2)c2cccc(N3CCNCC3)c21`, in assay [12], the Potency is 20.6 µM (active).

In the case of `C[C@@H]1O[C@@H](OC[C@H]2O[C@@H](Oc3cc(O)cc4c3C(=O)C(O)(Cc3ccc(O)cc3)O4)[C@H](O)[C@@H](O)[C@@H]2O)[C@H](O)[C@H](O)[C@H]1O` (stereo not given in full), in assay [12], the Potency entry is “inactive”.

On to `O=C(O)c1c(O)c(-c2ccccc2)nc2ccccc12`, for which the Potency result in assay [1], in assay [5], in assay [9], in [10] and in [11] was “inactive” each time. The compound was classed as inactive in [2], in assay [3], in [4], in [6] and in assay [8].

Turning to `Cc1ccc(S(=O)(=O)c2ccc([N+](=O)[O-])o2)cc1`, the Potency in [12] is 4.61 µM (active).

Consider `Cc1ccc(C(=O)N(CCCN)C(c2oc3cc(Cl)ccc3c(=O)c2Cc2ccccc2)C(C)C)cc1` (stereo not given), for which the Potency in assay [12] was 0.517 µM (active).

For `C[C@H](C/C=C/C(C)(C)O)[C@H]1CC[C@@]2(C)[C@@H]3[C@@H](O[C@@H]4O[C@H](CO)[C@@H](O)[C@H](O)[C@H]4O)C=C4C(CC[C@H](O)C4(C)C)[C@]3(C=O)CC[C@]12C` (stereo not given in full), the Potency entry in assay [12] was “inactive”.

As for `CC(=O)O[C@H]1C(=O)[C@@]2(C)[C@H]([C@H](OC(=O)c3ccccc3)[C@]3(O)C[C@H](OC(=O)[C@H](O)[C@@H](NC(=O)c4ccccc4)c4ccccc4)C(C)=C1C3(C)C)[C@]1(OC(C)=O)CO[C@@H]1C[C@@H]2O`, the result in assay [14] and in assay [18] was inactive. Further, the max response in assay [16] was -7.37%; in assay [19] it was -7.34%; in assay [17], -10.4%. For the same compound, the Potency in [12] is 0.873 µM (active).

With `C[C@@H]1O[C@@H](O[C@@H]2[C@@H](O)[C@H](O[C@H]3[C@H](O[C@H]4CC[C@@]5(C)C(CC[C@]6(C)C5CC=C5[C@@H]7CC(C)(C)CC[C@]7(C(=O)O[C@@H]7O[C@H](CO)[C@@H](O)[C@H](O)[C@H]7O[C@@H]7O[C@@H](C)[C@H](O[C@@H]8O[C@@H](C)[C@H](O)[C@@H](O)[C@H]8O)[C@@H](O)[C@H]7O)CC[C@]56C)[C@@]4(C)CO)O[C@H](C(=O)O)[C@@H](O)[C@@H]3O)O[C@H](CO)[C@H]2O)[C@H](O)[C@H](O)[C@H]1O` (stereo not given in full), the activity change, negative = cytotoxicity in assay [12] was 9.26% [at 9.29 µM].

As for `CC1(C)CC[C@]2(C(=O)O[C@@H]3O[C@H](CO)[C@@H](O)[C@H](O)[C@H]3O)CC[C@]3(C)C(=CCC4[C@@]5(C)CC[C@H](O[C@@H]6O[C@H](C(=O)O)[C@@H](O)[C@H](O)[C@H]6O)[C@@](C)(CO)C5CC[C@]43C)C2C1` (stereo not given in full), the activity change, negative = cytotoxicity in assay [12] is -4.65% [at 9.29 µM].

Turning to `C=C(C)C1Cc2cc(C(=O)OC3OC(CO)C(O)C(O)C3O)ccc2O1` (stereo not given), the Potency entry in assay [12] was “inactive”.
